This passage reports outcome and Potency results from PubChem BioAssay (Tox21).

Inconclusive results are not listed. Values without a mark were called inactive. Activity calls are given as the source filed them. Unless noted, the call rests on the fitted dose curve; in most records, active means well fitted curve in the direction sought with a large enough effect in the repeat runs; inconclusive means weak or mixed curves; inactive means no such curve, though single readings can be large; an effect the other way counts as inactive or inconclusive.

In assay [1] the target is Peroxisome proliferator-activated receptor delta (Homo sapiens) (UniProt Q03181). Description: qHTS assay to identify small molecule agonists of the peroxisome proliferator-activated receptor delta (PPARd) signaling pathway (AID 743212; calls by dose curve). In short, it runs like this: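 Cells expressing a UAS-driven beta-lactamase reporter (PPARd-bla HEK293H) were given test compounds after a 5 h settle and kept at 37 C. Reporter activity was then measured as FRET fluorescence using LiveBLAzer B/G substrate.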
Peroxisome proliferator-activated receptor delta (Homo sapiens), sequence (Q03181 whole entry, looked up): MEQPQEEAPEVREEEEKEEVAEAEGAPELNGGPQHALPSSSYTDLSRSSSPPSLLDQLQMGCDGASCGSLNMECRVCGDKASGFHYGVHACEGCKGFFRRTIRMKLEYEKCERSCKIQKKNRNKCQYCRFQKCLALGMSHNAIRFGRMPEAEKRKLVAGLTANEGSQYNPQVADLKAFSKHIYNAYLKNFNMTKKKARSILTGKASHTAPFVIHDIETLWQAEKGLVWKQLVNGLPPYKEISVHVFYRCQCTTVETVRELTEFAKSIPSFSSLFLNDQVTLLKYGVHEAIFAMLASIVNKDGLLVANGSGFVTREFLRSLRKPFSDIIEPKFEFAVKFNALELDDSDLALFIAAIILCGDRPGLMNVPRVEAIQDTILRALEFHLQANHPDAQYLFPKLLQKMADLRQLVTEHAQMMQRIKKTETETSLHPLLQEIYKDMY
(In general: Quantitative high-throughput screening tests each substance at several concentrations.)

Assay [2] is described as follows: qHTS assay to identify small molecule antagonists of the peroxisome proliferator-activated receptor delta (PPARd) signaling pathway - cell viability counter screen (AID 743213). Further: nearly all actives have a fitted effect of over 50% in size. The essentials: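 HEK293H cells with the PPARd UAS-bla reporter, co-treated 17 h at 37 C with compounds and L165041 (300 nM final), were lysed with CellTiter-Glo. Luminescence indicated viable cell content.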

The target in assay [3] is Bile acid receptor (Homo sapiens) (UniProt Q96RI1). Put plainly: qHTS assay to identify small molecule agonists of the farnesoid-X-receptor (FXR) signaling pathway (AID 743220; active means well fitted activation curve with a large enough effect in the signal ratio in the repeat runs, not every such curve was filed as active; the % refers to the signal ratio). The essentials:
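FXR-UAS-bla HEK 293T cells carrying a UAS-driven beta-lactamase reporter were plated for 5 h at 37C/5% CO2, then exposed to DMSO-dissolved Tox21 10K compounds for 16 h at 37C. A LiveBLAzer B/G FRET substrate was loaded for 2 h at room temperature before fluorescence reading.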

The nature of assay [4]: qHTS assay to identify small molecule antagonists of the farnesoid-X-receptor (FXR) signaling pathway - cell viability counter screen (AID 743221; active means well fitted cell-killing curve with a large enough effect in the repeat runs, not every such curve was filed as active; further: nearly all actives have a fitted effect of over 50% in size). In short, it runs like this:
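FXR-UAS-bla HEK 293T cells were treated with test compounds plus chenodeoxycholic acid (50 uM final) for 16 h at 37 C. Cell viability in the same wells was then read as CellTiter-Glo luminescence after 30 min at room temperature.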

Assay [5] has as its target Vitamin D3 receptor (Homo sapiens) (UniProt P11473). Description: qHTS assay to identify small molecule agonists of the vitamin D receptor (VDR) signaling pathway (AID 743222; calls by dose curve). The essentials: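 Following 4 h attachment at 37C, VDR-bla cells (2,000 per well) received DMSO-dissolved compounds or controls. After 16 h incubation, LiveBLAzer B/G FRET substrate was added and fluorescence read 2 h later at room temperature.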

A short description of assay [6]: qHTS assay to identify small molecule agonists of the vitamin D receptor (VDR) signaling pathway - cell viability counter screen (AID 743224). Further: series mostly up to about 63 µM; nearly all actives have a fitted effect of over 50% in size. In short, it runs like this: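 In parallel with the bla FRET readout, cytotoxicity toward VDR-bla cells after 16 h compound exposure was assessed by CellTiter-Glo, with luminescence recorded after a 30 min room-temperature incubation.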

A short description of assay [7]: qHTS assay to identify small molecule antagonists of the vitamin D receptor (VDR) signaling pathway - cell viability counter screen (AID 743225). Further: nearly all actives have a fitted effect of over 50% in size. In short, it runs like this: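 VDR-bla HEK 293T cells, 4 h pre-incubation at 37C, then compound plus 1-alpha,25-dihydroxyvitamin D3 (3 nM final) for 16 h. After the beta-lactamase FRET read, CellTiter-Glo was added to the same wells; luminescence after 30 min at room temperature.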

Assay [8] in a line: qHTS assay to identify small molecule agonists of the NFkB signaling pathway (AID 1159509; active means well fitted curve in the direction sought with a large enough effect in the signal ratio in the repeat runs, not every such curve was filed as active; the % refers to the signal ratio; further: series mostly up to about 61 µM). In short, it runs like this:
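Pathway activation was measured in ME-180 cells stably expressing beta-lactamase under NF-kB response element control. Substrate cleavage was read as the 460/530 nm emission shift after 5 hr compound incubation.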

Assay [9] is described as follows: qHTS assay to identify small molecule agonists of the NFkB signaling pathway - cell viability counter screen (AID 1159515; calls by dose curve; further: series mostly up to about 61 µM; nearly all actives have a fitted effect of over 55% in size). The essentials:
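Plate 2,000 NFkB-bla ME-180 cells/well; incubate overnight. Add compounds, 5 hr at 37 C. Add FRET substrate, 1.5 hr RT. Add CellTiter-Glo, 30 min RT; read luminescence.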

Assay [10] is described as follows: qHTS assay to identify small molecule agonists of the endoplasmic reticulum stress response signaling pathway (AID 1159516; active means well fitted activation curve with a large enough effect in the signal ratio in the repeat runs, not every such curve was filed as active; the % refers to the signal ratio). The essentials: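 Beta-lactamase expression from the ER stress response element in HeLa reporter cells is quantified with the LiveBLAzer B/G FRET substrate, read at 405 nm excitation after 2 hr at room temperature, following 5 hr compound treatment at 37 C.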

A short description of assay [11]: qHTS assay to identify small molecule agonists of the endoplasmic reticulum stress response signaling pathway - cell viability counter screen (AID 1159517; calls by dose curve). The essentials: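 Cpd-treated ESRE-bla HeLa (5 hr, 37 C) → LiveBLAzer 2 hr RT → CellTiter-Glo 30 min RT → luminescence.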
A short description of assay [12]: qHTS assay to identify small molecule antagonists of the retinoid-related orphan receptor gamma (ROR-gamma) signaling pathway - cell viability counter screen (AID 1159520). Further: nearly all actives have a fitted effect of over 50% in size. In short, it runs like this:
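Tet-on ROR gamma CHO cells (1,000/well) were plated 4 hr, given compounds in DMSO for 2 hr at 37 C, then induced with 1 uM final doxycycline for 16 hr. Viability was read as ATP by CellTiter-Glo luminescence after 30 min.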

The target in assay [13] is Nuclear receptor ROR-gamma (Homo sapiens) (UniProt P51449). Description: qHTS assay to identify small molecule antagonists of the retinoid-related orphan receptor gamma (ROR-gamma) signaling pathway (AID 1159521; further: nearly all actives have a fitted effect of over 50% in size; further: potency means the concentration at half of the fitted maximal effect). The essentials:
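Tet-on RORγ CHO cells carrying a ROR response element–luciferase reporter were pretreated with compounds for 2 h, then induced with 1 uM (final) doxycycline hyclate for 16 h at 37 C. Antagonism was read as decreased ONE-Glo luminescence.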

A short description of assay [14]: qHTS assay to identify small molecule agonists of the AP-1 signaling pathway - cell viability counter screen (AID 1159525; calls by dose curve; further: nearly all actives have a fitted effect of over 55% in size). The essentials: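 Each titration point was normalised to DMSO and tetra n-octyl ammonium bromide controls. The read was Cell Titer Glo luminescence after 30 min at RT, following 5 h compound exposure of ME-180 AP-1-bla cells at 37 °C.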
Assay [15] is described as follows: qHTS assay to identify small molecule agonists of the AP-1 signaling pathway (AID 1159526; calls by dose curve; further: potency means the concentration at half of the fitted maximal effect).
Assay [16] can be described thus: qHTS assay to identify small molecule agonists of the peroxisome proliferator-activated receptor delta (PPARd) signaling pathway - cell viability counter screen (AID 743211). Further: nearly all actives have a fitted effect of over 55% in size. The essentials:
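PPARd-bla HEK293H cells (UAS-beta-lactamase reporter) were treated with compounds for 17 h at 37 C. Viability was then read in the same wells by CellTiter-Glo luminescence after 30 min at room temperature.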

The target in assay [17] is Peroxisome proliferator-activated receptor delta (Homo sapiens) (UniProt Q03181). Put plainly: qHTS assay to identify small molecule antagonists of the peroxisome proliferator-activated receptor delta (PPARd) signaling pathway (AID 743215; active means well fitted inhibition curve with a large enough effect in the signal ratio in the repeat runs, not every such curve was filed as active; the % refers to the signal ratio;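 further: cells stimulated with agonist L165041 at 300 nM final during compound exposure; series mostly up to about 62 µM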). In short, it runs like this:
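Fluorescence from cleaved LiveBLAzer B/G FRET substrate (2 h, room temperature) reports PPARd-driven beta-lactamase in HEK293H UAS-bla cells. Cells had been treated 17 h at 37 C with compound plus 300 nM final L165041.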

Assay [18] has as its target Bile acid receptor (Homo sapiens) (UniProt Q96RI1). Put plainly: qHTS assay to identify small molecule antagonists of the farnesoid-X-receptor (FXR) signaling pathway (AID 743217; active means well fitted inhibition curve with a large enough effect in the signal ratio in the repeat runs, not every such curve was filed as active; the % refers to the signal ratio). The essentials:
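FRET fluorescence after 2 h room-temperature LiveBLAzer loading gives the readout. Prior step: FXR-bla HEK 293T cells, seeded and incubated 5 h, received test compounds plus 50 uM final CDCA for 16 h at 37 °C.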

Assay [19] is described as follows: qHTS assay to identify small molecule agonists of the farnesoid-X-receptor (FXR) signaling pathway - cell viability counter screen (AID 743218). Further: nearly all actives have a fitted effect of over 45% in size. The essentials: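 Readout: CellTiter-Glo luminescence, 30 min RT, multiplexed after the FXR-bla FRET reading. HEK 293T FXR-UAS-bla cells received compound 5 h post-plating and were incubated 16 h at 37 C.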
Assay [20] addresses Vitamin D3 receptor (Homo sapiens) (UniProt P11473). Put plainly: qHTS assay to identify small molecule antagonists of the vitamin D receptor (VDR) signaling pathway (AID 743223; active means well fitted inhibition curve with a large enough effect in the signal ratio in the repeat runs, not every such curve was filed as active; the % refers to the signal ratio). In short, it runs like this: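 VDR-bla cells were plated, incubated 4 h at 37C, then given compound and 1alpha,25-dihydroxyvitamin D3 (3 nM final). After 16 h at 37C, LiveBLAzer B/G FRET substrate was added for 2 h at room temperature and fluorescence read.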

Vitamin D3 receptor (Homo sapiens), sequence (P11473 whole entry, looked up): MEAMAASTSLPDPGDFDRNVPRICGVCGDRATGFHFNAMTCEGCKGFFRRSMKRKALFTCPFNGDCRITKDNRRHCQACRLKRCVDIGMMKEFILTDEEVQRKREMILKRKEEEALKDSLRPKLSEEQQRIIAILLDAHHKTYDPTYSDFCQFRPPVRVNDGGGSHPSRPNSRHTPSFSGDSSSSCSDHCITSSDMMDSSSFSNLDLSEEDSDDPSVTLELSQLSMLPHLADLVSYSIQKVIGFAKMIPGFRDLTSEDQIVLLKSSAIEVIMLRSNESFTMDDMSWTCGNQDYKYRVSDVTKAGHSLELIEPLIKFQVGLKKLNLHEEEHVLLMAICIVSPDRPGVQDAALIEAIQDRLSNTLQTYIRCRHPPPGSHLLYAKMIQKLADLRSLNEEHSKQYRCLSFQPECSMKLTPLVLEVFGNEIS
Bile acid receptor (Homo sapiens), sequence (Q96RI1 whole entry, looked up): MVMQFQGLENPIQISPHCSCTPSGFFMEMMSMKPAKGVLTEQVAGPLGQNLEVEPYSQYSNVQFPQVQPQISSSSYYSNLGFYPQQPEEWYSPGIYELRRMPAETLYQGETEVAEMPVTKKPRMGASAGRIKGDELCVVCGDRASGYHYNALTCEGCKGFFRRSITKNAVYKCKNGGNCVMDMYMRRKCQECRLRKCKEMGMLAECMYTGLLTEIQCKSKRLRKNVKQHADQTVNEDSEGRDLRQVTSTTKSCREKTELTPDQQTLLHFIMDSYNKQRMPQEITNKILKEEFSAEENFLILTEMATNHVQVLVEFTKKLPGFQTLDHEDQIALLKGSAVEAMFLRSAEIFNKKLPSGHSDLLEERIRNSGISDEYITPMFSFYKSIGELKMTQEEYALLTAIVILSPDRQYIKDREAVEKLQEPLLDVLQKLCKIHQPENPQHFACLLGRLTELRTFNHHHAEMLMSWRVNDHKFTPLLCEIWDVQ

As for `O=S(=O)(c1cccc2cnccc12)N1CCCNCC1`, the compound was called inactive in assay [1], in [3], in [5], in assay [6], in assay [7] and in assay [8]. Besides, the compound was classed as inactive in assay [9], in assay [10], in assay [11] and in assay [14]. Besides, the Potency result in [2], in [4], in assay [12], in [13] and in assay [15] was “inactive” each time.

For `CC(C)(C)N(CCO)CCO`, the Potency result in [16], in [2], in [4], in [12], in assay [13] and in assay [15] was “inactive” throughout. Moreover, the compound was called inactive in assay [1], in assay [17], in [18], in assay [19], in [3] and in assay [5]. For the same compound, the call in [20], in [6], in assay [7], in assay [8], in assay [9] and in assay [10] was inactive. For the same compound, the compound was classed as inactive in assay [11].

Consider `CCCC(C)CO` (stereo not given), for which the Potency result in assay [16], in [2], in [4], in assay [12], in [13] and in assay [15] was “inactive” each time. The compound was called inactive in assay [1], in assay [17], in assay [19], in [3], in assay [6] and in assay [7]. Also, the result in assay [8], in assay [9], in assay [10] and in assay [11] was inactive.

As for `CSc1nc(NC2CC2)nc(NC(C)(C)C)n1`, the Potency result in assay [16], in assay [2], in assay [4], in [12], in assay [13] and in assay [15] was “inactive” each time. The outcome in assay [1], in assay [17], in [19], in assay [6], in [7] and in assay [8] was inactive. Besides, the compound was called inactive in assay [9], in [10] and in assay [11].

In the case of `C=C(C)[C@@H]1CCC2=CC(=O)C[C@@H](C)[C@]2(C)C1`, the Potency entry in assay [16], in assay [2], in assay [4], in assay [12], in [13] and in [15] was “inactive” throughout. Also, the outcome in assay [1], in [17], in [19], in assay [5], in assay [6] and in assay [8] was inactive. Besides, the compound was classed as inactive in assay [9], in [10] and in [11].

For the compound `COc1cc(CCC(C)=O)ccc1O`, the Potency entry in assay [16], in [2], in assay [12], in assay [13] and in assay [15] was “inactive” throughout. The result in assay [1], in assay [17], in assay [19], in assay [3], in assay [5] and in assay [20] was inactive. In addition, the call in assay [6], in assay [7], in assay [8], in assay [9], in [10] and in [11] was inactive.

With `c1cc(CN2CCCCC2)cc(OCCCNc2nc3ccccc3s2)c1`, the call in [17], in assay [19], in assay [6], in assay [8], in [9] and in [10] was inactive. Also, the call in assay [11] and in assay [14] was inactive. For the same compound, the Potency entry in [4] and in assay [12] was “inactive” throughout. The figures for the Potency in assay [13] and in assay [15] were 26.6 µM (active) and 26.8 µM (active), respectively.

Turning to `CCCCCCOC(=O)CC(CC(=O)OCCCCCC)(OC(=O)CCC)C(=O)OCCCCCC`, the Potency entry in assay [16], in assay [2], in assay [4], in assay [12], in assay [13] and in [15] was “inactive” throughout. Further, the result in [1], in assay [19], in [8], in assay [9], in assay [10] and in [11] was inactive.

For `COC(=O)[C@H]1[C@H]2C[C@@H]3c4[nH]c5cc(OC)ccc5c4CCN3C[C@H]2C[C@@H](OC(=O)COc2ccc(OC)cc2)[C@@H]1OC`, the Potency result in assay [4], in assay [12], in assay [13] and in assay [15] was “inactive” throughout. The compound was classed as inactive in assay [6], in assay [7], in [8], in assay [9], in assay [10] and in assay [11]. In addition, in assay [14], the call was inactive.

Take `O=C(O)/C=C/c1ccc(/C=C/C(=O)O)cc1`: the Potency result in [16], in assay [2], in [12], in assay [13] and in assay [15] was “inactive” each time. In addition, the result in assay [1], in assay [17], in assay [6], in assay [7], in assay [8] and in [9] was inactive. Further, the call in assay [10] and in assay [11] was inactive.
